# Screening results as filed in PubChem.
# An excerpt weighted towards active compounds, which were near 4.1% of everything screened.
# AmpC inh no detg: AmpC beta-lactamase inhibition without detergent; P00811; AmpC nitrocefin hydrolysis, absorbance 480 nm, 0.0001% Triton; Potency, µM (top dose mostly 57.1 µM), hits mostly inhibitors; 330,000 tested, 0.52% active; also: nearly all actives have a fitted effect of over 20% in size
# Target sequence (P00811 whole entry, looked up): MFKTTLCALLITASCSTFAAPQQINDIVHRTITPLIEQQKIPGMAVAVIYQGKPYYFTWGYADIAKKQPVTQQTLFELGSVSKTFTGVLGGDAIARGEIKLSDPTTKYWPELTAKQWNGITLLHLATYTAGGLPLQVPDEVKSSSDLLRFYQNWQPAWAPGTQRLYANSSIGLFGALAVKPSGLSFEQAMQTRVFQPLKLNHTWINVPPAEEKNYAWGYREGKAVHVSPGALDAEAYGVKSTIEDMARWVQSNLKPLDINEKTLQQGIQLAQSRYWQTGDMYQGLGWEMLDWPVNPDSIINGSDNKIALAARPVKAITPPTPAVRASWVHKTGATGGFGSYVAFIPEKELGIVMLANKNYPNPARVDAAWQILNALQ
#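 20 mM phosphate pH 7.0 + 0.01% (detergent screen) or 0.0001% Triton X-100; 5.3 nM AmpC reagent; cpd preinc 15 min RT; nitrocefin (800 uM stock) to start; A480 q20 s × 4 min; Activity was normalised to no-enzyme and no-compound control wells.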
# AmpC detergent: blocks E. coli AmpC beta-lactamase in detergent assay; 370,000 tested, 0.041% active; AmpC hydrolysis of nitrocefin, absorbance 480 nm, 0.01% Triton; AID 485294; Potency, µM (titrated, usually from 114 µM), actives largely listed as inhibitors; also: nearly all actives have a fitted effect of over 25% in size
#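 20 mM phosphate pH 7.0 + 0.01% (detergent screen) or 0.0001% Triton X-100; 5.3 nM AmpC reagent; cpd preinc 15 min RT; nitrocefin (800 uM stock) to start; A480 q20 s × 4 min; Activity was normalised to no-enzyme and no-compound control wells.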
# FMDV inh: blocks foot and mouth disease virus; FMDV antiviral cell-based qHTS; Potency, µM (doses to about 57.9 µM), usual class: inhibitors; 410,000 tested, 1.2% active; calls by dose curve; tested in HEK293T cells; also: read-out not given here; nearly all actives have a fitted effect of over 45% in size
# Sm TGR block: S. mansoni TGR enzyme inhibition; AID 485364; Potency, µM (series often up to 114 µM), usual class: inhibitors; purified TGR, DTNB reduction, TNB absorbance 405 nm; Q962Y6; 360,000 tested, 3% active; also: nearly all actives have a fitted effect of over 60% in size
#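 Kinetic colorimetric format: TGR-catalysed, NADPH-driven DTNB reduction monitored via TNB absorbance. Enzyme dispensed at 20 nM; compound exposure 15 min at room temperature before reaction start.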
# AMA1 RON2 block: inhibitors of Plasmodium falciparum AMA1-RON2 interaction | 360,000 tested, 0.2% active | Potency, µM (series often up to 58.2 µM), hits mostly inhibitors | AlphaScreen AMA1-biotinylated RON2 peptide binding; also: nearly all actives have a fitted effect of over 45% in size
#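 AMA1 (3D7) with his tag at 25 nM final met compounds first, then biotinylated RON2 peptide at 25 nM; detection used donor plus acceptor beads, 10 µg/mL apiece, read by AlphaScreen after 30 min at room temperature.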
# A number is an active result; i = inactive; ? = inconclusive; nt = not tested or not shown; [ ] = remark or other dose. Unless noted, calls follow the shape of the dose curve; as a rule, active = well fitted curve in the direction sought with a large enough effect; inconclusive = small, poorly fitted or top-dose-only effect, or another doubt; inactive = no such curve, though single readings can be large; an effect the other way counts as inactive or inconclusive.
SMILES,AmpC inh no detg,AmpC detergent,FMDV inh,Sm TGR block,AMA1 RON2 block
Cc1cccc(N2CCN(c3ncnc4c3nc3n4CCCCC3)CC2C)c1 (centres undefined),nt,i,2.2µM,i,nt
CCc1c(C(C)S(=O)(=O)c2ccccc2)[nH]c(=O)n1CC (centres undefined),i,i,i,1µM,i
COc1cccc(OC)c1NC(=O)Cn1nc(-c2ccc3c(c2)OCCO3)ccc1=O,i,i,i,i,i
Cc1ccc(CNC(=S)Nc2ccc(NS(=O)(=O)c3ccc(C)cc3)cc2)cc1,2.2µM,i,i,i,i
C/C=C\C=C/C(=O)Nc1cccc(C2=NOC3(C2)C[C@H](C(N)=O)N(C(=O)CC)C3)c1 (some centres undefined),i,i,i,1.78µM,i
O=C(c1cccc(F)c1)N1CCN(Cc2ccco2)CC1,i,i,i,i,i
Cc1ccc(CN2CCNC(=O)C2CC(=O)N(Cc2c(C)nn(C)c2C)C2CC2)o1 (centres undefined),i,i,i,31.6µM,i
CC(NC(=O)c1cc(-c2ccc(Cl)cc2)on1)c1ccccc1 (centres undefined),nt,i,i,i,nt
Cc1oc(C)c2c(=O)ccc3c(c12)OC(N)=C(C#N)C3c1ccc(F)cc1 (centres undefined),i,i,i,18µM,i
Oc1[nH]c2ccccc2c1N=NC(=S)NCCc1ccccc1,25.1µM,?,i,i,i
CCOc1cc(/C=N\Nc2ncc(F)c(N3CCOCC3)n2)ccc1Oc1nc(Cl)ncc1F,i,i,16µM,i,i
CC(=O)Nc1ccc2nc(-c3ccncc3)[nH]c2c1,i,i,i,i,i
CCCS(=O)(=O)N1CCC(N2CCN(Cc3ccc(F)cc3)C(=O)C2=O)CC1,nt,i,i,i,nt
CCN1C(=O)c2ccccc2Sc2ccc(NC(=O)Nc3cc(C)cc(C)c3)cc21,nt,i,?,i,nt
Cc1ccc(-c2nc(-c3cc4cccc(OCc5cccc(F)c5)c4oc3=O)no2)cc1,nt,i,i,i,nt
COc1ccc(N2C(=O)CC(N(CCc3ccccc3)C(=O)c3ccccc3)C2=O)cc1 (centres undefined),i,i,i,i,i
CCCCCCCN(C(=O)CCl)c1cccc(C)c1,i,i,28µM,?,i
CCc1ccc(NC(=O)CCn2cnc3ccccc3c2=O)cc1,nt,i,i,i,nt
O=C(c1ccccc1F)N1c2nc(-c3ccco3)nn2C2(CCCCC2)[C@@H]2CCCC[C@@H]21,nt,i,?,10µM,nt
COc1ccc(N2C(=O)[C@@H]3C[C@H]2CN3Cc2cccn2-c2ccccn2)cc1Cl,nt,nt,i,nt,nt
CCn1cnc2cc(NCc3ccc(N(C)C)cc3)ccc21,i,i,i,8.9µM,?
COc1ccc(C(=O)n2nc(-c3ccco3)nc2SC)cc1OC,i,?,i,10µM,i
Cc1cc2c(cc1C)N(C(=O)CCl)CC(=O)N2,nt,nt,39.8µM,nt,i
CN1C(=O)N(CC(=O)N2CCN(S(=O)(=O)c3ccc(Cl)s3)CC2)C(=O)C12CCCCC2,i,i,i,45µM,i[11.6 µM]
O=C1CCN(Cc2cccn2-c2ccccn2)CCN1Cc1ccccc1C(F)(F)F,nt,nt,i,nt,nt
SMILES,AmpC inh no detg,AmpC detergent,FMDV inh,Sm TGR block,AMA1 RON2 block
CCCCCC#CCC#CCC#CCC#CCCCC(=O)O,i,i,i[6.7 µM],20µM,nt
CCN(CC)CCN=Cc1c(O)n(Cc2ccco2)c(=O)[nH]c1=O,i,i,i,i,i
CCn1c(-c2ccccc2F)nc2cc(NC(C)=O)cc(C(=O)NCC3CCOCC3)c21,nt,nt,i,nt,nt
CCOc1cc(-c2cc(-c3ccc(C)o3)nc(N)c2C#N)ccc1O,i,i,i,i,i
CNc1ccc(Br)cc(C(=O)/C=C/c2cc(OC)ccc2OC)c1=O,i,i,20µM,3.16µM,?
CCc1cccc(C)c1NC(=O)C(CC)Sc1nc2ccncc2[nH]1 (centres undefined),nt,i,i,i,nt
CN1C(=O)/C(=C/c2cccc([N+](=O)[O-])c2)C(=O)N1c1ccccc1,i,i,32µM,25µM,i
CCOC(=O)c1c(C)[nH]c(C)c1S(=O)(=O)N(C)CC(=O)Nc1ccc(C)cc1C,nt,i,i,i,nt
O=C(Nc1ccccc1O)c1cc(S(=O)(=O)N2CCOCC2)c(Cl)cc1Cl,i,?,16µM,i,i
O=C(O)CCc1ccc(-c2cccs2)n1Cc1ccco1,i,i,nt,?,i
CCOc1ccccc1-c1n[nH]c(=S)o1,i,i,i,i,i
COc1ccccc1/C=N/OCc1cc(C(C)=O)ccc1OC,i,i,i,11µM,i
Cc1ccc(S(=O)(=O)CCC(=O)N(CCCN2CCOCC2)c2nc3ccccc3s2)cc1,i,i,i,14.1µM,?
CCOc1ccc(N=Cc2ccc3ccccc3c2)cc1,i,i,i,i,i
N#Cc1ccc(CSc2nnc(Cc3cccs3)n2Cc2ccco2)cc1,i,i,i,11µM,i
COc1ccc(N2CCN(C(CNC(=O)c3ccc(C)cc3)c3ccc4c(c3)OCO4)CC2)cc1 (centres undefined),nt,i,i,i,nt
Nc1nc2c(s1)CCc1c-2cnn1-c1ccccc1,i,89.1µM,i,2.82µM,i
O=C(Nc1ccc(Cl)cn1)c1cccc2c(Br)cccc12,20µM,i,i,i,i
COc1cc(/C=N/O)ccc1OCc1ccc(Cl)cc1,i,i,nt,nt,nt
COc1ccc(OC)c(-c2noc(CSc3nnc(-c4ccccc4)n3-c3ccccc3)n2)c1,nt,i,?,i,nt
CCOC(=O)N1CCN(c2ncc3c(n2)CC(c2ccc(Cl)cc2)CC3=O)CC1 (centres undefined),nt,i,?,i,nt
COc1nnc(-c2ccc(N3CCCCC3)c(NC(=O)c3ccccc3)c2)c2ccccc12,nt,i,8.9µM,i,nt
CC(C)(C)c1nn2cnnc2n(/N=C/c2cccc3ccccc23)c1=O,i,?,28.2µM,i,i
CCCN(C(=O)c1cc(S(=O)(=O)N2CCc3ccccc32)cn1C)c1ccc(OCC)cc1,nt,i,i,i,nt
CCOc1ccc(N2C(=O)NC(=O)/C(=C\c3ccccc3[N+](=O)[O-])C2=O)cc1,i,i,i,?,i
Cc1cnc(-n2ncc(C(=O)NCC3CCCN(C)C3)c2C)nc1-c1cccs1 (centres undefined),nt,nt,i,nt,nt
Cc1cc2c(N)cccc2nn1,i,i,i,25µM,?
CCCOc1ccc(NC(=O)CC2C(=O)N(c3ccc(OC)cc3)C(=O)N2CCc2ccncc2)cc1 (centres undefined),nt,i,i,i,nt
